Assay outcomes deposited in PubChem by National Center for Advancing Translational Sciences (NCATS).
KB-3-1 cytotox: kills parental KB-3-1 adenocarcinoma cells | KB-3-1 viability, CellTiter-Glo ATP luminescence, 72 h | Potency, µM (top dose mostly 46.1 µM), hits mostly cytotoxic | 400,000 compounds, 1.4% hits; also: nearly all actives have a fitted effect of over 60% in size
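Viability of parental KB-3-1 cells, measured by CellTiter-Glo luminescence, followed a 72 h incubation at 37 °C with pinned compounds in phenol-red-free DMEM containing 10% FBS.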
HT1080-NT tox: kills 2HG-producing HT-1080-NT fibrosarcoma cells; HT-1080-NT fibrosarcoma viability, CellTiter-Glo ATP luminescence, 48 h; 360,000 compounds, 1.6% hits; Potency, µM (titrated, usually from 46.1 µM), inactives show at the highest dose activity, negative = less viability, hits mostly cytotoxic;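 also: NT is the 2HG producing partner of a matched IDH1 knockdown line; 0% = DMSO-treated cells and -100% = media-only wells without cells; nearly all actives have a fitted effect of over 55% in size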
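Fibrosarcoma NT cells, 750 per well in 5% FBS RPMI, were exposed to compound for 48 hours. Viability: CellTiter-Glo luminescence.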
KB-V1 MDR tox: KB-V1 MDR subline cytotoxicity | AID 1347076 | 400,000 compounds, 3.4% hits | KB-V1 MDR cells viability, CellTiter-Glo, 72 h | Potency, µM (top dose mostly 46.1 µM), usual class: cytotoxic; also: nearly all actives have a fitted effect of over 60% in size
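Readout: CellTiter-Glo luminescence, 10 min after addition. Cells: KB-V1 MDR subline, 72 h at 37 degrees C with compound. Analysis: corrected, normalized data fitted to concentration-effect curves.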
HT1080 IDH1KD tx: toxicity to HT-1080 IDH1 knockdown cells (counter line); HT-1080 IDH1 knockdown viability, ATP luminescence, 48 h; Potency, µM (series often up to 46.1 µM), inactives show top-dose activity, negative = toxicity, most hits filed as cytotoxic; 360,000 compounds, 2% hits; AID 686971;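 also: 0% = DMSO wells and -100% = cell-free medium wells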
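% activity derives from luminescence (CellTiter-Glo), normalised to DMSO and no-cell wells. HT-1080-IDH1KD cells, 750/well, had 48 h compound exposure at 37 °C.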
* hit, by the source's call; i = inactive; ? = inconclusive; / = no result shown; ! = not active in a repeat; [ ] = remark or other dose. In the library only some 5.7% were active in any assay of this set; here they are far more common. Calls follow the shape of the dose curve; as a rule, active = well fitted curve in the direction sought with a large enough effect; inconclusive = small, poorly fitted or top-dose-only effect, or another doubt; inactive = no such curve, though single readings can be large; an effect the other way counts as inactive or inconclusive. Unless noted, % is scaled to controls: 0 for no effect and ±100 for the full control effect; potency is read from the fitted curve at half-maximal effect.

SMILES	KB-3-1 cytotox	HT1080-NT tox	KB-V1 MDR tox	HT1080 IDH1KD tx
O=C(CN1CCCC1)N/N=C/c1c(O)ccc2ccccc12	?	?	i	16µM*
O=C1CCC[C@@H]2[C@H](Cc3ccccc3)[C@@H](O)C[C@@H]3CCN1[C@@H]32	?	14%	15µM*!	-1%
CO/N=C/c1ccc(N2CCN(C(=O)c3ccc(C)cc3)CC2)c([N+](=O)[O-])c1	?	4%	9.2µM*	-11%
C[C@]12CC[C@@H]3c4ccc(OC(=O)c5ccccc5)cc4CC[C@H]3[C@@H]1CC[C@@H]2O	?	-1%	21µM*	0%
CC1CCN(c2ccc(NC(=S)NC(=O)c3ccc(-c4cccc([N+](=O)[O-])c4)o3)cc2)CC1	i	?	i	6.3µM*
COc1ccc(NC(=O)/C(Cl)=C(/Cl)S(=O)(=O)Cc2ccccc2)cn1	?	5.8µM*	?	5.2µM*
O=C(Nc1ccc(Cl)cc1)C(NS(=O)(=O)c1cccs1)c1ccccc1 (configuration not stated)	i	/	i	/
O=C(Nc1ccccc1Br)C1CCC(=O)N1Cc1ccccc1Cl (configuration not stated)	i	2%	21µM*	4%
CC(=O)Nc1ccc(/C=C/c2ccnc3ccccc23)cc1[N+](=O)[O-]	?	/	i	/
C(=N\Nc1nn[nH]n1)/c1ccccc1	i	1%	i	4%
COc1ccccc1N1CCN(C(=O)CN(Cc2ccccc2)S(C)(=O)=O)CC1	i	-5%	10µM*	-7%
CN(C)C1=NC[C@H](Cc2ccccc2)N1CCCC1CCCC1	i	21µM*	i	?
COc1ccccc1CN1CCC(CNC(=O)c2cnn(-c3ccc(Cl)cc3)c2C2CCN(C(=O)OC(C)(C)C)CC2)CC1	16µM*	/	?	/
Cc1cc(C)n(CCNC(=O)c2cc(COc3ccc4ncccc4c3)on2)n1	?	1%	i	-9%
Cc1ccc(C(C)C)c(OC(C)C(=O)NCC2(N(C)C)CCCCC2)c1 (configuration not stated)	i	/	?	/
O=C(Nc1ccc(N2CCCCCC2)cc1)c1ccc[nH]1	i	-6%	i	0%
NC(CCc1ccccc1)c1csc(Nc2nccc(C(F)(F)F)n2)n1 (configuration not stated)	i	16µM*	i	?
O=C(CSc1nnc2c3ccccc3c3ccccc3c2n1)Nc1ccccc1F	i	7%	3.7µM*	5%
Cc1[nH]n2c(=O)cc(C(C)(C)C)nc2c1-c1ccccc1	7.3µM*	-26%	?	?
C[C@H](NC(=O)c1ccccc1)C(=O)N1CCN(Cc2ccc3c(c2)OCO3)CC1	i	14%	i	11%
CC(C)C(=O)Nc1ccc(C(=O)c2ccccc2)cc1	i	6%	13µM*	2%
C[C@H]1C=CC(=O)O[C@H]1c1ccccc1	21µM*	-25%	?	-20%
CCOCCCNC(=O)/C(C#N)=C/c1ccc(C(=O)OC)cc1	i	20%	i	6%
COc1ccc(/C=N/NC(=O)c2cccnc2)cc1COc1ccc([N+](=O)[O-])c(C)c1	6.5µM*	2.6µM*	?	2.1µM*
COC(=O)c1ccc2nc(NC(=O)C3CCCCC3)sc2c1	i	9%	i	14%
SMILES	KB-3-1 cytotox	HT1080-NT tox	KB-V1 MDR tox	HT1080 IDH1KD tx
Cn1ncc(Cl)c1C(=O)NCc1ccc(Cl)cc1	?	-1%	3.7µM*	-5%
CC1CCN(S(=O)(=O)c2ccc3c(c2)c(=O)c(C(=O)NCCc2ccccc2)cn3C)CC1	i	/	i	/
O=C(c1cc(COc2ccc(F)cc2F)on1)N1CCN(C2CCCC2)C(=O)C1	i	3%	5.2µM*	2%
Cc1ccc(NC(=O)CN2C(=O)NC(C)(c3ccc(Cl)cc3)C2=O)cc1S(=O)(=O)N1CCOCC1 (configuration not stated)	?	?	i	13µM*
CCc1ccc(/C=C2\SC(=S)N(CCCC(=O)Nc3ccccn3)C2=O)cc1	?	6%	?	6%
COc1ccc(-n2c(=O)c(CCC(=O)N(C)Cc3ccccc3C)nc3ccccc32)cc1	i	-2%	i	2%
COc1ccc(CNC(=O)c2cc3ccccn3n2)cc1OC	i	/	?	/
COCCNC(=O)CCn1c(=O)c2cc(OC)c(OC)cc2n(CC(=O)Nc2ccc(Cl)cc2F)c1=O	i	/	i	/
Cc1ccc(C(=O)Nc2cccc(C(F)(F)F)c2)cc1NC(=O)c1c[nH]c2cc(C(F)(F)F)ccc2c1=O	?	7%	i	12%
CN(C)c1nc(N)nc(CSc2ncc(Cl)cc2Cl)n1	i	-3%	15µM*	-1%
O=[N+]([O-])/C=C/c1cn(Cc2ccc(F)cc2)c2ccccc12	i	?	i	11µM*
O=C(Nc1ccc([N+](=O)[O-])cc1Cl)c1cc(Br)ccc1O	2.3µM*	/	1.8µM*	/
NC(Cc1ccc(C(F)(F)F)cc1)c1csc(Nc2ncccn2)n1 (configuration not stated)	i	?	i	?
CN(C(=O)COc1ccccc1C(=O)NCCc1ccccc1)c1ccccc1	i	13%	5.2µM*	18%
Cn1c(-c2cc3c(C(F)(F)F)nn(C)c3s2)n[nH]c1=S	i	-5%	?	-8%
O=C(Nc1cccc(C(F)(F)F)c1)C1Cc2c(-c3ccccc3)ccnc2O1 (configuration not stated)	i	?	i	23µM*
CC1=NN(c2ccccc2)C(=O)/C1=C/C=C/c1ccc(N(C)C)cc1	i	-8%	i	-2%
CCn1cc(C(=O)NCc2ccccc2OC)c(=O)c2cc(S(=O)(=O)N3CCCCC3)ccc21	i	/	?	/
CCOC(=O)N1CCN(S(=O)(=O)Cc2ccccc2)CC1	i	9%	i	5%
Cc1ccc(NC(=O)CSc2nnc(COc3ccc(Cl)cc3)o2)cc1	i	/	i	/
Cc1ccc(NC(=O)CSc2nc3ccccc3nc2N2CCOCC2)cc1	i	?	18µM*!	-21%
COC(=O)c1ccccc1NC(=O)COC(=O)c1ccc(C)c(NC(=O)c2ccco2)c1	i	-1%	3.7µM*	3%
Cc1cccc(/C=C/C(=O)c2ccc([N+](=O)[O-])o2)c1	?	-20%	i	?
C=C1C=C(C(F)F)n2ncc(C(=O)Nc3ccc(Br)cc3C(F)(F)F)c2N1	i	/	i	/
